Shiga inhibitor: Shiga toxin inhibition; inhibition, % at 38.7 µM; Vero cells, Shiga toxin protein synthesis inhibition reporter; hit rate 9.2% among 290,000; AID 2315; in the data active = inhibition mostly above about 28%, no sharp cut-off; inactive = mostly below about 43%
SARS PLpro yeast: inhibitors of SARS-CoV papain-like protease in yeast; S. cerevisiae expressing SARS-CoV PLpro, growth rescue; Potency, µM (highest dose often 32.9 µM), hits mostly activators; hit rate 0.19% among 330,000; AID 485353; also: nearly all actives have a fitted effect of over 55% in size
Pf growth 48h: P. falciparum growth inhibition at 48 hours (one generation) | P. falciparum luciferase growth in erythrocytes, 48 h | Potency, µM (series often up to 28.7 µM), most hits filed as inhibitors | hit rate 5.9% among 310,000 | AID 504832; active = well fitted inhibition curve with a large enough effect; inconclusive = small, poorly fitted or top-dose-only effect, or another doubt; inactive = no such curve, though single readings can be large or run the other way
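A one-generation exposure of luciferase-tagged malaria parasites in RPMI 1640/Albumax erythrocyte culture, 37 C and 5% CO2. Inhibition is inferred from decreased luminescence after adding detection reagent.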
CHX counter: affects cycloheximide protein synthesis inhibition readout, counter-screen | cell reporter, cycloheximide protein synthesis inhibition counterscreen | max response, % | hit rate 12% among 300,000 | AID 2314; in the data active = max response mostly above about 13%, no sharp cut-off; inactive = mostly below about 14%; also: read at 38.3 µM for the half of the compounds with a filed dose
Pf growth 96h: P. falciparum growth inhibition at 96 hours; hit rate 6.9% among 320,000; P. falciparum luciferase reporter growth, 96 h; Potency, µM (doses to about 28.7 µM), most hits filed as inhibitors; AID 504834; active = well fitted inhibition curve with a large enough effect; inconclusive = small, poorly fitted or top-dose-only effect, or another doubt; inactive = no such curve, though single readings can be large or run the other way
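Plates of compound plus infected erythrocytes (2% hematocrit, 0.05% parasitemia final) incubate 96 hours, 37 C, 5% CO2. Detection reagent added; reduced luminescence from the parasites' luciferase reporter flags inhibition.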
NS1 function inh: blocks influenza NS1 protein function. Potency, µM (series often up to 46.1 µM). hit rate 0.4% among 270,000; also: actives are rising curves; nearly all actives have a fitted effect of over 50% in size
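Compounds were scored for reversing the slow growth caused by influenza A NS1 in S. cerevisiae, measured by optical density at 600 nm. Assay medium contained 2% galactose at pH 6.0; NS1-free yeast of the same strain were the positive control.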
Hits are given with their value; - = inactive; ? = inconclusive; . = no result shown. Compounds with a hit are over-represented: about 21% of the library has one in this group of screens. Unless noted, calls follow the shape of the full dose curve.

SMILES | Shiga inhibitor | SARS PLpro yeast | Pf growth 48h | CHX counter | Pf growth 96h | NS1 function inh
Cc1cccc(C(=O)N/C(=C\c2ccc(C)o2)C(=O)O)c1 | - | - | - | - | ? | -
OC(COCc1cccs1)CN1CCCCCC1 (centres undefined) | - | - | 13µM | - | - | ?
CC(C)Sc1nc(SCC(=O)NCc2ccco2)c2c3c(sc2n1)COC(C)(C)C3 | 183.0 | - | ? | 92.9 | 2.62µM | -
CC1CN(CC(O)COC2CCC(C(C)(C)C)CC2)CC(C)O1 (centres undefined) | - | - | - | - | ? | .
O=S(=O)(NCc1ccco1)c1ccc(S(=O)(=O)N2CCCCC2)cc1 | - | - | - | - | - | -
COc1cccc(Nc2nc(CN3CCOCC3)nc3sc4c(c23)CCCC4)c1 | - | - | 15µM | - | ? | -
CSc1nc2ccc(NC(=O)c3ccc(F)c(F)c3)cc2s1 | 40.5 | - | - | 39.4 | - | .
CN(Cc1ccccc1)C(=S)NC(=O)C1CCCCC1 | - | - | - | 28.3 | ? | -
O=C1C(Cl)=C(N2CCOCC2)C(=O)N1c1ccc(Br)cc1 | - | - | ? | - | 12µM | -
Oc1oc(-c2ccccc2)nc1C=NCc1ccncc1 | - | - | - | - | - | -
CN(c1ccc(F)cc1)S(=O)(=O)c1ccc(Cl)c(C(=O)NCc2ccco2)c1 | . | - | . | . | . | .
O=C(Nc1ccc2nsnc2c1)c1ccc2c(c1)OCO2 | 63.9 | - | - | 31.5 | ? | -
Nc1c(Cl)ncnc1N/N=C/c1cccnc1 | - | - | - | 15 | - | -
Cc1nc(NC(=O)CSc2ccc(-c3nc4ccccc4[nH]3)cn2)sc1C | - | - | - | - | - | -
Cc1ccc(S(=O)(=O)N2CCN(C(=O)c3ccco3)CC2)cc1 | - | - | - | - | - | -
CCCCNS(=O)(=O)c1ccc(OCC(=O)N2CCN(Cc3ccc4c(c3)OCO4)CC2)cc1 | - | - | ? | - | 10µM | -
CCN(CC)S(=O)(=O)c1cccc(C(=O)NC(C(=O)Nc2nnc(C)s2)C(C)C)c1 (centres undefined) | - | - | 12µM | - | . | -
CSc1ccc(CN(C)C(=O)c2cc(=O)c3ccccc3o2)cc1 | - | - | - | - | - | -
COc1ccc(-c2cc(=Nc3cccc(C(=O)O)c3)c3cc(C)ccc3o2)cc1 | 98 | - | - | 59 | - | .
CC(C)c1ccc(NC(=O)[C@H]2CSCN2C(=O)[C@@H]2CCC(=O)N2)cc1 | - | - | - | - | - | -
C/C(=N\O)c1c(O)cc(-c2ccccc2)n(-c2ccccc2)c1=O | - | - | - | - | - | -
COc1ccc(C(=O)NC(=S)N(Cc2ccccc2)Cc2ccccc2)cc1 | 143.9 | - | - | 31.8 | ? | -
CSc1nc2ccc(NC(=O)c3ccc(=O)n(C)n3)cc2s1 | 42.4 | - | - | 19.1 | - | -
CCCCn1c(O)c(C(C)=Nc2c(C)n(C)n(-c3ccccc3)c2=O)c(=O)[nH]c1=O | - | - | - | - | ? | -
O=C(Nc1ncccc1O)c1ccc2c(c1)OCCO2 | . | - | ? | . | ? | .
SMILES | Shiga inhibitor | SARS PLpro yeast | Pf growth 48h | CHX counter | Pf growth 96h | NS1 function inh
O=c1cc2c(n[nH]1)-c1ccccc1CC2 | - | - | - | - | - | -
CN(C)c1ccc(C(=O)N/N=C/c2ccccn2)cc1 | 75 | - | - | 58 | 9.3µM | -
Cc1nc(N)sc1-c1csc(NCc2ccccc2)n1 | - | - | ? | - | ? | ?
Cc1c(Cl)cccc1-n1c(SCC(=O)N2CCC(C(=O)O)CC2)nc2ccccc2c1=O | - | - | ? | - | ? | -
CC(OC(=O)c1cccc(S(=O)(=O)N2CCCCC2)c1)C(=O)NCC1CCCCC1 (centres undefined) | . | - | - | . | - | .
OCC(CBr)(CBr)CBr | . | - | - | . | - | .
CCc1c(C)nc(SCC(=O)Nc2nc(-c3ccc(OC)cc3)cs2)[nH]c1=O | - | - | - | - | ? | -
Nc1cccc(Oc2ccc3c(c2)C(=O)N(CC2CCCO2)C3=O)c1 (centres undefined) | 82 | - | - | 35 | - | -
Cc1cccc2c(N=Nc3ccccc3)c(O)[nH]c12 | 57 | - | - | 65 | - | -
CS(=O)(=O)N1N=C(c2ccc(Br)cc2)CC1c1ccc2c(c1)OCO2 (centres undefined) | 83 | - | - | 45 | - | -
CC(=O)Nc1ccc(NC(=S)NC(=O)C2CC2)cc1 | 64 | - | ? | 25 | - | -
COc1ccccc1NC(=O)CSc1nnnn1-c1ccc2c(c1)OCO2 | - | - | - | - | . | -
O=C(c1cc2cc(Br)ccc2s1)N1CCOCC1 | - | - | ? | 21.2 | - | .
COc1cc2c(cc1OC)CN(c1nc(CN3CCCC3)nc3sc(C)c(C)c13)CC2 | - | - | ? | - | ? | .
COc1ccc(C(=O)N2CCN(c3ccc(N4CCOCC4)nn3)CC2)cc1OC | . | - | ? | . | ? | .
Fc1ccccc1Cc1noc(CN2CCN(Cc3ccc4c(c3)OCO4)CC2)n1 | - | - | - | - | ? | -
O=C(Nc1ccc(-c2csc(Nc3ccc(Cl)cc3)n2)cc1)c1ccccc1 | . | - | . | . | . | .
CCCCNC(=O)CC1N=C2c3ccccc3N=C(SCC(=O)Nc3ccc(OC)cc3)N2C1=O (centres undefined) | - | - | ? | - | 10µM | -
Cc1ccccc1-n1c(-c2ccoc2)nc2ccccc2c1=O | - | - | - | - | 4.1µM | -
CC1Oc2ccccc2C(=O)N(CC(=O)c2ccc3c(c2)OCCO3)C1=O (centres undefined) | 72 | - | - | 30 | - | -
Cc1csc(Nc2ccc(Cl)cc2)n1 | 73 | - | - | 24 | ? | -
COc1ccc(C(=O)NC(C(=O)NCC2(N3CCCCC3)CCCCC2)C(C)C)cc1 (centres undefined) | . | - | ? | . | - | .
COc1ccc(CC(=O)N/N=C(\C)CC(=O)NCc2ccco2)cc1OC | - | - | - | - | - | -
COC(=O)c1[nH]c2ccccc2c1NC(=O)C(C)N1CC(C)OC(C)C1 (centres undefined) | - | - | - | - | ? | -
COc1ccc(CCNC(=O)CCC(=O)N2CCOc3ccc(Cl)cc32)cc1OC | - | - | - | - | - | -
SMILES | Shiga inhibitor | SARS PLpro yeast | Pf growth 48h | CHX counter | Pf growth 96h | NS1 function inh
COc1ccc(CNC(=O)c2cc(=O)c3cc(C)ccc3o2)cc1 | - | - | - | - | - | -
CCC(=O)Nc1cccc(C(=O)Nc2nccs2)c1 | - | - | - | - | - | -
COc1ccccc1-n1c(-c2ccc(C)cc2)nc2ccccc2c1=O | 48 | - | ? | 29 | - | -
O=C(Nc1ccc(Cl)cn1)c1ccc(COCC(F)(F)C(F)F)o1 | 67.5 | - | - | 18.3 | . | -
O=C(/C=C/c1ccccc1)Nc1sc2c(c1C(=O)O)CCC2 | 41 | - | - | 25 | - | -
O=C(O)c1ccc(N=Nc2c(O)[nH]c3cc(Cl)ccc23)cc1 | 67 | - | ? | 36 | 4.7µM | -

Compound activity deposited in PubChem by National Center for Advancing Translational Sciences (NCATS).
